Only a selection was taken, and hits are over-represented in it overall.
Pf Dd2 inh: inhibitors of Plasmodium falciparum Dd2 growth; Potency, µM (doses to about 28.9 µM), without a hit: top-dose activity, negative = inhibition, hits mostly inhibitors; AID 1347417; P. falciparum Dd2 growth, SYBR Green, 72 h; 120,000 compounds, 4.3% hits; active = well fitted inhibition curve with a large enough effect;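 also: plate controls were DMSO vehicle for no effect and reference drug for full effect; nearly all actives have a fitted effect of over 65% in size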
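Readout: SYBR Green fluorescence, 485 nm excitation, 535 nm emission, after ~16 h lysis at 37C. Before that, Dd2-infected red cells (2.5% hematocrit) grew 72 h with compound, 29 uM top final concentration.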
* marks the source's active call; other numbers are inactive results; i = inactive; [ ] = dose if it differs, or a comment. Potency is read from the fitted curve at half-maximal effect.

SMILES	Pf Dd2 inh
COc1ccc(CC(=O)N2CCC3(CC2)CN(C(=O)c2ccc(OC)cc2)CCO3)cc1	21%
COC(=O)c1ccc(C2Nc3c(C)cccc3-c3cc(C)nn32)cc1 (stereo not drawn)	0.45µM*
Nc1ncc(C(=O)N2CCCC3(CCOC3)C2)c(-c2ccccc2)n1 (stereo not drawn)	-4%
CCNC(=O)N[C@@H]1C=C[C@@H](c2c(C)nn(-c3ccc(C(C)(C)C)cc3)c2C)C1	-5%[44.1 µM]
COc1ccc(-n2cc(C(=O)NCc3ccccc3)c3ccccc3c2=O)cc1	-7%
CC(=O)N1CCc2cc(S(=O)(=O)CCC(=O)N3CCCC(Cc4nncn4CC4CC4)C3)ccc21 (stereo not drawn)	-12%
CCn1c2c(c(=O)n1-c1ccccc1)CCN(C(=O)c1ccnn1C)C2	31%[44.1 µM]
COc1ccc(CN2CCN(c3ncnc4sc5c(c34)CCCC5)CC2)cc1F	-25%
O=C(c1ccc(Cl)cc1)N1CC2(CCN(C3CCCCC3)CC2)Cc2ccccc21	7.1µM*
Cn1nccc1C(O)c1cc2n(n1)CCN(C/C=C/c1ccccc1)C2 (stereo not drawn)	20%
Cc1ccc(OCCC2CCNC2)cc1 (stereo not drawn)	i
CC(C)Cc1cc(CN2CC[C@H](N3CCN(C)CC3)[C@H](CCC(=O)O)C2)[nH]n1	-3%
CCc1ccc(N2C(=O)CSC23C(=O)N(Cc2cccc(F)c2)c2ccccc23)cc1 (stereo not drawn)	-11%
CC(=O)NCc1ccc(-c2cc(NC3CCCC3)nc3[nH]ccc23)nc1	-24%
CC1=C(C(=O)NCCc2c[nH]c(=O)[nH]c2=O)C(c2cccnc2)NC(=O)N1 (stereo not drawn)	-16%
Cc1ccc(NC(=O)c2cc(S(=O)(=O)N3CCCC3)c[nH]2)c(C)c1	i
COCc1cc(CC2(NCc3ccc(CO)o3)COC2)no1	-18%[44.1 µM]
O=C(Nc1ccc(C2(C(=O)NCc3ccc(F)cc3)CCCCC2)cc1)C1CC1	4%
CCn1ncc(S(=O)(=O)N2CCCC(CO)(CC=C(C)C)C2)c1C (stereo not drawn)	-20%
CC(=O)c1ccc(C(=O)N(Cc2cccnc2)c2nc3c(Cl)cccc3s2)cc1	-22%
CC(C)Cn1nc2n(c1=O)CCN(S(=O)(=O)c1cccs1)CC2	-7%
CN(Cc1ccccc1)C(=O)[C@@H]1Cc2nc[nH]c2CN1C	-21%[44.1 µM]
O=C(C1CCC(Cn2c(=O)c3sccc3n(Cc3cccc(F)c3)c2=O)CC1)N1CCCCC1 (stereo not drawn)	8.9µM*
COc1ccccc1-c1ccnc(-c2nnc(C)n2CCN2CCOCC2)c1	i
COc1cccc(CC(=O)N2CCCn3nc(C)c(-c4ccccc4-c4ccccc4)c32)c1	10µM*
SMILES	Pf Dd2 inh
O=C(c1cc2ccc3cccnc3c2[nH]1)N1CCN(c2ccc(Cl)cc2)CC1	-22%
CCN1CCC2(Cc3ccccc3CN(C(=O)C3CCCC3)C2)C1 (stereo not drawn)	8.9µM*
O=[S+]1([O-])NCC2(CCN(Cc3ccccc3)C2)Nc2ccccc21 (stereo not drawn)	i
O=C1[C@@H]2C[C@@H](CN2C(=O)c2ccccc2)Oc2ccccc2N1Cc1ccccc1	-12%[44.1 µM]
Cc1ncc2c(c1CNC(=O)c1ccc3c(c1)OCO3)CCN(C(=O)CC1NC(=O)c3ccccc31)C2 (stereo not drawn)	i
Cc1cccc(CC(=O)N2CCC(Nc3cccn4ncnc34)CC2)c1	11µM*
CCc1cccc(OCC(=O)c2ccc3c(c2)N(CCCC(=O)N2CCOCC2)C(=O)CO3)c1	-18%
COc1ccc(C(=O)N2[C@H]3CC[C@@H]2c2cnc(C)nc2C3)cn1	35%
CCC1Oc2ccc(NC(=O)c3ccccc3F)cc2CN(Cc2ccc3c(c2)OCO3)C1=O (stereo not drawn)	i
COc1ccc(C(=O)Nc2cccc(-c3cn4ccsc4n3)c2)c(OC)c1	-17%
O=C(Nc1ccc2c(N3CCOCC3)ncnc2c1)c1ccccc1C(F)(F)F	i
CCN(CC)S(=O)(=O)c1ccc2nc(NC(=O)c3cncc(Br)c3)sc2c1	20%[0.594 µM]
CC(=O)Nc1cccc(C(=O)N2CCC(n3cc(-c4nc(-c5ccccc5)no4)nn3)C2)c1 (stereo not drawn)	4.5µM*
COCCn1c(SCC(=O)c2c[nH]c3ccccc23)nc2cc(C(=O)NC(C)C)ccc2c1=O	-16%
CCCNC(=O)C1CCN(c2cc(C)nc3c(-c4ccc(OC)c(OC)c4)c(C)nn23)CC1	i
CC(=O)N1CCc2c(sc3c2c(=O)n(-c2ccc(F)cc2)c(=O)n3Cc2cc(C)ccc2C)C1	-1%
CCOCCCNC(=O)C(c1ccccc1)N1Cc2ccccc2C1=O (stereo not drawn)	i
CNC(=O)c1ccc2c(c1)n(Cc1ccc(OC)cc1)c(=O)c1ccnn12	-20%
COc1cc([C@@H]2c3cc4c(cc3[C@H](O)[C@@H](CO)[C@@H]2C(=O)NCC(C)C)OCO4)cc(OC)c1OC	0%
O=C(NCCCc1ccccc1)c1ccc(CN2C(=O)NC3(CCOCC3)C2=O)cc1	-16%
COc1cccc(C(=O)N2CCC(N3C[C@H](O)C[C@H]3C(=O)N3CCN(C(C)C)CC3)CC2)c1	5%
CC(=O)N1CCC([C@@H]2CN(C(=O)c3cc(C)cc(C)c3)C[C@H]2CO)CC1	-7%
COc1ccc(S(=O)(=O)N2CCC(c3ccncc3)CC2)cc1OC	33%
COc1cccc(C2C(C(=O)Nc3ccc(Cl)cc3)=C(C)Nc3nc4ccccc4n32)c1 (stereo not drawn)	-22%
COC(=O)c1ccc(Cn2nnc3c(=O)[nH]c(C4CCCN(S(=O)(=O)c5ccccc5)C4)nc32)cc1 (stereo not drawn)	-22%
SMILES	Pf Dd2 inh
CCOC(=O)c1scc(-c2ccccc2)c1S(=O)(=O)Nc1cc(OC)cc(OC)c1	-12%
O=C(c1cc[nH]c1)N1CCN(CCOCc2ccccc2)CC(O)C1 (stereo not drawn)	1%
CN(C)S(=O)(=O)N1CCC2(CCC(=O)N(CC3CC3)CC2)CC1	-1%
CCOC(=O)c1cc(-c2ccccc2)n(CC(=O)Nc2ccc(OC)cc2OC)c1C	42%
CC1=C(C(=O)Nc2ccc(C)cc2)C(c2ccc(Cl)cc2)n2nnnc2N1 (stereo not drawn)	-27%
COc1cccc(-c2nc3c(c(SCC(=O)Nc4cccc(C)c4C)n2)Cc2c(CO)cnc(C)c2O3)c1	52%
COc1ccc(C(C)NC(=O)C2CCN(C(=O)c3ncn4c3COC(c3ccccc3)C4)CC2)cc1 (stereo not drawn)	7.9µM*
Cc1cnn(CC(=O)N2C[C@@H](COCC3CC3)[C@H](c3ccccn3)C2)c1	0%
COC(=O)c1ccccc1NC(=O)c1c(NC(=O)c2ccco2)sc2c1CCC(C(C)(C)C)C2 (stereo not drawn)	-29%
CCc1ccc(C2c3c(-c4ccccc4O)n[nH]c3C(=O)N2Cc2ccncc2)cc1 (stereo not drawn)	8.9µM*
O=C(Nc1ccc(-c2cccc(F)c2)cc1)C1CCCN(C(=O)c2ccncc2)C1 (stereo not drawn)	7.1µM*
Cn1nccc1C(=O)N1CCC(c2noc(-c3cnccn3)n2)C1 (stereo not drawn)	i[5.79 µM]
COc1ccc(CCNC(=O)CN2C(=O)NC(c3ccc(C)cc3)C3=C2COC3=O)cc1OC (stereo not drawn)	i
CC1CCN(c2nc3c(S(=O)(=O)c4cccc(Cl)c4)nnn3c3ccsc23)CC1	13µM*
CCCN(CC1CCOC1)C(=O)Nc1cc(F)cc(F)c1 (stereo not drawn)	10%[5.79 µM]
C=CCn1c(-c2ccc(F)cc2)cn2cc(C(=O)N(C)CCO)nc2c1=O	-11%
COc1ccc(C2C=C(c3ccc(Br)cc3)Nc3nnnn32)c(OC)c1 (stereo not drawn)	-30%
CCOC(=O)C[C@@H]1C[C@@H](C(C)C)[C@H](CNC(=O)c2ccncc2)C=C1C	i
Cc1nn2c(c1-c1ccccc1C(C)C)N(Cc1cccc(C(=O)O)c1)CCC2	4.5µM*
Cc1nc2ccccc2n1CCc1nc2c3ccccc3nc(SCC(=O)Nc3ccc(C(C)C)cc3)n2n1	8.9µM*
